Test results reported in PubChem BioAssay (NCATS).
Inconclusive results are not listed. Calls of active or inactive are those of the source. The call rests on the fitted dose curve; in most records, active means well fitted curve in the direction sought with a large enough effect; inconclusive means small, poorly fitted or top-dose-only effect, or another doubt; inactive means no such curve, though single readings can be large; an effect the other way counts as inactive or inconclusive.

Legend:
[1] = tested on: NIH3T3; assay: qHTS assay to identify novel small-molecules to repurpose for Merkel cell carcinoma treatment (AID 1296009); settings: MCC and control cell lines, CellTiter-Glo viability, 72 h; at 44.8 µM (top of the series) unless noted; further: nearly all actives have a fitted effect of over 60% in size
Procedure, shortened: (§1)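 qHTS format: cells treated with library compounds in DMSO across 8 (NPC) or 11 (MIPE) concentrations. Readout after 72 hr at 37 degree celsius was CellTiter-Glo luminescence.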

[2] = tested on: C33A; assay: Primary qHTS to identify gynecologic anti-cancer compounds using libraries of approved drugs and bioactive compounds (AID 1345084); settings: Gynecologic cancer cell panel viability, ATPlite luminescence, 48 h; series mostly up to 57.5 µM; further: nearly all actives have a fitted effect of over 55% in size
Procedure, shortened: (§2)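 Five-concentration response, 48 h; readout is ATP-driven luciferase luminescence.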

[3] = tested on: CAOV3; assay: as above; settings: Gynecologic cancer cell panel viability, ATPlite luminescence, 48 h; series mostly up to 57.5 µM
Procedure, shortened: as §2

[4] = tested on: CASKI; assay: as above; settings: Gynecologic cancer cell panel viability, ATPlite luminescence, 48 h; series mostly up to 57.5 µM
Procedure, shortened: as §2

[5] = tested on: Es-2; assay: as above; settings: Gynecologic cancer cell panel viability, ATPlite luminescence, 48 h; series mostly up to 57.5 µM
Procedure, shortened: as §2

[6] = tested on: HeLa; assay: as above; settings: Gynecologic cancer cell panel viability, ATPlite luminescence, 48 h; series mostly up to 57.5 µM
Procedure, shortened: as §2

[7] = tested on: Hek293T; assay: as above; settings: Gynecologic cancer cell panel viability, ATPlite luminescence, 48 h, control line for the selectivity index; series mostly up to 57.5 µM
Procedure, shortened: as §2

[8] = tested on: JEG-3; assay: as above; settings: Gynecologic cancer cell panel viability, ATPlite luminescence, 48 h; series mostly up to 57.5 µM
Procedure, shortened: as §2

[9] = tested on: OV90; assay: as above; settings: Gynecologic cancer cell panel viability, ATPlite luminescence, 48 h; series mostly up to 57.5 µM
Procedure, shortened: as §2

[10] = tested on: PA-1; assay: as above; settings: Gynecologic cancer cell panel viability, ATPlite luminescence, 48 h; series mostly up to 57.5 µM
Procedure, shortened: as §2

[11] = tested on: SKOV3; assay: as above; settings: Gynecologic cancer cell panel viability, ATPlite luminescence, 48 h; series mostly up to 57.5 µM
Procedure, shortened: as §2

[12] = tested on: Tov-21-G; assay: as above; settings: Gynecologic cancer cell panel viability, ATPlite luminescence, 48 h; series mostly up to 57.5 µM
Procedure, shortened: as §2

[13] = tested on: Tov112D; assay: as above; settings: Gynecologic cancer cell panel viability, ATPlite luminescence, 48 h; series mostly up to 57.5 µM
Procedure, shortened: as §2

[14] = tested on: MKL-2; assay: qHTS assay to identify novel small-molecules to repurpose for Merkel cell carcinoma treatment (AID 1296009); settings: MCC and control cell lines, CellTiter-Glo viability, 72 h; series mostly up to 46 µM; further: nearly all actives have a fitted effect of over 60% in size
Procedure, shortened: as §1

[15] = tested on: UISO; assay: as above; settings: MCC and control cell lines, CellTiter-Glo viability, 72 h; series mostly up to 46 µM
Procedure, shortened: as §1

[16] = tested on: WaGa; assay: as above; settings: MCC and control cell lines, CellTiter-Glo viability, 72 h; series mostly up to 46 µM
Procedure, shortened: as §1
On the % scale 0 is the no-effect control and ±100 the full control effect.

COC(=O)c1cc(OC)cc(OC)c1C(=O)c1c(OC)cc2c(c1O)C1CCCC(C)(O2)O1 (stereo unspecified)
inactive: outcome [1] inactive [at 17.4 µM] | Potency [2] | Potency [3] | Potency [4] | Potency [5] | Potency [6] | Potency [7] | Potency [8] | Potency [9] | Potency [10] | Potency [11] | Potency [12] | Potency [13]

CCOCCOC(=O)/C=C/c1ccc(OC)cc1
inactive: Potency [14] | Potency [15] | Potency [16] | Potency [2] | Potency [4] | Potency [5] | Potency [6] | Potency [7] | Potency [8] | Potency [9] | Potency [10] | Potency [11] | Potency [12] | Potency [13]

CCCCCCOc1cc2c(cc1N(C)c1ncc(C(=O)O)cn1)C(C)(C)CCC2(C)C
inactive: outcome [1] | Potency [2] | Potency [3] | Potency [4] | Potency [5] | Potency [6] | Potency [7] | Potency [8] | Potency [9] | Potency [10] | Potency [11] | Potency [12] | Potency [13]

CC1(C)CC[C@]2(C(=O)O)CC[C@]3(C)C(=CCC4[C@@]5(C)CC[C@H](O[C@@H]6O[C@H](CO)[C@@H](O)[C@H](O)[C@H]6O[C@@H]6O[C@H](CO)[C@@H](O)[C@H](O)[C@H]6O)[C@@](C)(CO)C5CC[C@]43C)[C@@H]2C1 (stereo partly specified)
inactive: outcome [1] inactive [at 17.4 µM] | Potency [2] | Potency [3] | Potency [4] | Potency [5] | Potency [6] | Potency [7] | Potency [8] | Potency [9] | Potency [10] | Potency [11] | Potency [12] | Potency [13]

COc1cc2c3c(cc4ccccc4c3c1O)NC2=O
inactive: outcome [1] | Potency [2] | Potency [3] | Potency [4] | Potency [5] | Potency [6] | Potency [7] | Potency [8] | Potency [9] | Potency [10] | Potency [11] | Potency [12] | Potency [13]

O=C(/C=C/c1ccccc1)OC[C@]12O[C@H]1[C@@H](O)[C@@H]1C=CO[C@@H](O[C@@H]3O[C@H](CO)[C@@H](O)[C@H](O)[C@H]3O)[C@@H]12
inactive: outcome [1] inactive [at 17.4 µM] | Potency [2] | Potency [3] | Potency [4] | Potency [5] | Potency [6] | Potency [7] | Potency [8] | Potency [9] | Potency [10] | Potency [11] | Potency [12] | Potency [13]

CC1OC(OC2C(C)OC(OC3C(O)C(CO)OC(O[C@H]4CC[C@@]5(C)C(CC[C@]6(C)C5CC=C5C7[C@@H](C)[C@H](C)CC[C@]7(C(=O)O)CC[C@]56C(=O)O)C4(C)C)C3O)C(O)C2O)C(O)C(O)C1O (stereo partly specified)
inactive: outcome [1] inactive [at 9.27 µM] | activity change, negative = cytotoxicity [2] -5.63% [at 11.6 µM] | activity change, negative = cytotoxicity [3] 10.5% [at 11.6 µM] | activity change, negative = cytotoxicity [4] 1.59% [at 11.6 µM] | activity change, negative = cytotoxicity [5] 1.92% [at 11.6 µM] | activity change, negative = cytotoxicity [6] 9.15% [at 11.6 µM] | activity change, negative = cytotoxicity [7] -7.85% [at 11.6 µM] | activity change, negative = cytotoxicity [8] -5.03% [at 11.6 µM] | activity change, negative = cytotoxicity [9] 0.765% [at 11.6 µM] | activity change, negative = cytotoxicity [10] -0.273% [at 11.6 µM] | activity change, negative = cytotoxicity [11] -6.75% [at 11.6 µM] | activity change, negative = cytotoxicity [12] -0.483% [at 11.6 µM] | activity change, negative = cytotoxicity [13] 2.5% [at 11.6 µM]

C=CC(C)(O)C(O)CC1C(C)(O)C(O)C(O)C2C(C)(C)CCCC21C (stereo unspecified)
inactive: outcome [1] | Potency [2] | Potency [3] | Potency [4] | Potency [5] | Potency [6] | Potency [7] | Potency [8] | Potency [9] | Potency [10] | Potency [11] | Potency [12] | Potency [13]

CC1CCC2(OC1)OC1CC3C4CCC5C[C@@H](O[C@@H]6O[C@H](CO[C@@H]7OC[C@@H](O)[C@H](O)[C@H]7O)[C@H](O)[C@H](O)[C@H]6O)CC[C@]5(C)C4CC[C@]3(C)C1C2C (stereo partly specified)
inactive: outcome [1] inactive [at 17.4 µM] | Potency [2] | Potency [3] | Potency [4] | Potency [5] | Potency [6] | Potency [7] | Potency [8] | Potency [9] | Potency [10] | Potency [11] | Potency [12] | Potency [13]

OC[C@H]1O[C@@H](Oc2cc(O)c3c(c2)O[C@@H](c2ccc(O)cc2)[C@H](O)C3)[C@H](O)[C@@H](O)[C@@H]1O
inactive: outcome [1] inactive [at 17.4 µM] | Potency [2] | Potency [3] | Potency [4] | Potency [5] | Potency [6] | Potency [7] | Potency [8] | Potency [9] | Potency [10] | Potency [11] | Potency [12] | Potency [13]

O=C(O)c1ccccc1NCCc1ccccc1
inactive: Potency [14] | Potency [15] | Potency [16] | Potency [2] | Potency [3] | Potency [4] | Potency [5] | Potency [6] | Potency [7] | Potency [8] | Potency [10] | Potency [11] | Potency [12] | Potency [13]

CC1(C)CCC(C)(C)c2cc(C3(c4ccc(C(=O)O)cc4)OCCO3)ccc21
inactive: Potency [2] | Potency [3] | Potency [4] | Potency [5] | Potency [6] | Potency [7] | Potency [8] | Potency [9] | Potency [10] | Potency [11] | Potency [12] | Potency [13]

COC(=O)CC1CC(c2ccc(O)cc2)=NO1 (stereo unspecified)
inactive: Potency [2] | Potency [3] | Potency [4] | Potency [5] | Potency [6] | Potency [7] | Potency [8] | Potency [9] | Potency [10] | Potency [11] | Potency [12] | Potency [13]

O=C(/C=C\c1ccc(O)cc1)N[C@@H](Cc1ccc(O)cc1)C(=O)O
inactive: Potency [2] | Potency [3] | Potency [4] | Potency [5] | Potency [6] | Potency [7] | Potency [8] | Potency [9] | Potency [10] | Potency [11] | Potency [12] | Potency [13]
